These results are taken from paper PMC4336329 (PLoS ONE, 2015).

The whole screen tested about 310,000 compounds, of which about 14,000 (4.5%) showed an effect of 50% or more. The effect is printed as a negative number. The entries come from a sample that favours strong results as a whole.
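Also: peak tail current of the secondary pulse compared with the same well before compound.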

Chain of human ether-à-go-go-related gene (hERG) potassium channel (Q12809 whole entry, looked up): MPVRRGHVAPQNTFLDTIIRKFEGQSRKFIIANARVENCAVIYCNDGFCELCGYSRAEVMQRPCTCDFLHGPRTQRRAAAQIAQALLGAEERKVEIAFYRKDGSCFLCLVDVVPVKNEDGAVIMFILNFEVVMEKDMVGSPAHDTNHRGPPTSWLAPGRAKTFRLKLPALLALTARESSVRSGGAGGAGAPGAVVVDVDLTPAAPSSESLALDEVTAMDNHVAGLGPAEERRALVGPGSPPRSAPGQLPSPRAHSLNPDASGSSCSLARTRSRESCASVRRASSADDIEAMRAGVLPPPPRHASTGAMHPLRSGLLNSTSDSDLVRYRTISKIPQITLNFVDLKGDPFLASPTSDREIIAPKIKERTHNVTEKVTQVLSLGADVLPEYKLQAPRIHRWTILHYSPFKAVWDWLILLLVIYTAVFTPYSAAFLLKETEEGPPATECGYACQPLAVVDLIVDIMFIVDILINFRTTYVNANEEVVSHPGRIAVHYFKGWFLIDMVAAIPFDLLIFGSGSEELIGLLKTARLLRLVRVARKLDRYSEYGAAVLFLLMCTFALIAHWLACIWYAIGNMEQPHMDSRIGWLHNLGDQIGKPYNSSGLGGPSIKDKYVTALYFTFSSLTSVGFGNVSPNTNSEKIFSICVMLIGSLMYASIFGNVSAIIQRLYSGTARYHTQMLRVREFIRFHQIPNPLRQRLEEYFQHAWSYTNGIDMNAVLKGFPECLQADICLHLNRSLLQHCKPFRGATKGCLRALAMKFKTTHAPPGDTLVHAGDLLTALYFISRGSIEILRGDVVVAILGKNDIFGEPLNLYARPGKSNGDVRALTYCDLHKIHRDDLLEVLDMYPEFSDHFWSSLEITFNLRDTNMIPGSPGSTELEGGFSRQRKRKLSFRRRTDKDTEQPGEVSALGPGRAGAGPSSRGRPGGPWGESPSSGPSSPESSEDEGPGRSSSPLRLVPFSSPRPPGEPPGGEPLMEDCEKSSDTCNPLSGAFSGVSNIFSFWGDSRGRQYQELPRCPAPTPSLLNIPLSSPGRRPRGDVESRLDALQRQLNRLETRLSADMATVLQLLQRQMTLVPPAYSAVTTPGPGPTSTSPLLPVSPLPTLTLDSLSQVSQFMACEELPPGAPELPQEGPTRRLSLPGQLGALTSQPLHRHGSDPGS

The test addresses human ether-à-go-go-related gene (hERG) potassium channel (human, UniProt Q12809). The experiment in a line: primary screen, population patch clamp on CHO cells stably expressing hERG; higher = less effect of the substance.
`CC(C)OC(=O)CCC1(C(=O)O)CCC(=O)NC1` (stereo not drawn): the “hERG current change (%, negative = inhibition) at 10uM” value stood at 7.55%.
With `CC(=O)Nc1ccc(S(=O)(=O)N2CCN(c3cc(C)nc4ccccc34)CC2)cc1`, the “hERG current change (%, negative = inhibition) at 10uM” value was -88.5%.
The figure for `CCOc1ccc(NC(=O)CN2CCN(CC(=O)Nc3ccc(C(N)=O)cc3)CC2)cc1` is -72.6%.
As for `Cn1c(=O)c2c(ncn2CCOc2ccc(F)cc2)n(C)c1=O`, the figure is 12.3%.
Consider `Cl.O=C(COc1ccccc1Cc1ccccc1)NCCCN1CCOCC1`, for which the “hERG current change (%, negative = inhibition) at 10uM” value is given as -32.1%.
Turning to `CN(C)S(=O)(=O)c1ccc(N2CCCC2)c(C(=O)NCc2ccccc2)c1`, the “hERG current change (%, negative = inhibition) at 10uM” value is listed as -10%.
As for `CC(C)n1nc(C(=O)Nc2ccc3c(c2)OCO3)c2ccccc2c1=O`, the figure is 11%.
The figure for `Cc1cc(C(=O)N/N=C/C=C/c2ccc([N+](=O)[O-])cc2)n[nH]1` is -53%; for `Cn1c(-c2ccc3c(c2)OCO3)cnc1N` it is -16.5%.
Turning to `CC(C)[C@H]1CN(C)CCN1Cc1cn(C)nc1-c1cccc(Cl)c1`, the “hERG current change (%, negative = inhibition) at 10uM” value turned out to be -27%.
The figure for `c1ccc(-c2nc(NCCCN3CCOCC3)c3ccccc3n2)cc1` is -34.6%; for `CC1(C)CC(N2CCCC2)=CC(=[N+]2CCCCCC2)C1.[I-]` it is -8.68%; for `Cc1ccc(NC(=O)C(c2ccccc2)N2CCN(C(=O)c3ccco3)CC2)cc1Cl` (stereo not drawn) it is -21.3%.
The figure for `Cc1ccc(/C=C/c2nc3ccccc3s2)s1` is 3.83%; for `O=C(COc1ccc(F)cc1)NCC1(N2CCOCC2)CCCCC1` it is -27.9%.
Take `Br.CCn1c(=N)n(CC(=O)C23CC4CC(CC(C4)C2)C3)c2ccccc21`: the “hERG current change (%, negative = inhibition) at 10uM” value is -32.3%.
On to `Cc1ccc(C(=O)OCC(=O)Nc2cccc(S(=O)(=O)N3CCCCC3)c2)o1`, for which the “hERG current change (%, negative = inhibition) at 10uM” value worked out at 6.02%.
The figure for `Cc1nc2ccsc2c(=O)n1-c1cccc(Cl)c1` is 14.4%.
The figure for `O=C(COC(=O)c1ncc(Cl)c(Cl)c1Cl)NC(=O)c1ccccc1` is 14.9%; for `O=C(CSc1nc2ncc(Cl)cc2[nH]1)Nc1cccc(F)c1` it is 12.8%; for `COc1ccc(NC(=S)N2CCN(Cc3cccc(F)c3)CC2)c(OC)c1` it is -6.36%.
As for `CC(C)c1ccccc1OCC(=O)NCC(c1cccs1)N1CCOCC1` (stereo not drawn), the figure is -50.2%; as for `CCOC(=O)c1c(NC(=O)C2CCCCC2)sc2c1CCN(CC)C2.Cl`, -51.7%; as for `N#CC1=C(SCC(=O)c2cc3ccccc3oc2=O)NC(=O)C(C#N)C12CCCC2` (stereo not drawn), -54.5%.
As for `Cc1cc(C)cc(OCc2ccc(C(=O)NN)o2)c1`, the “hERG current change (%, negative = inhibition) at 10uM” value was 14.2%.
The figure for `Cc1ccc(-c2nn(Cc3ccccc3)cc2C=O)cc1C` is -13.9%.
The figure for `CCOC(=O)CC(N)c1cccc([N+](=O)[O-])c1.Cl` (stereo not drawn) is 2.9%.
With `CCN(CC)S(=O)(=O)c1cc(NC(=O)[C@@H](NC(N)=O)C(C)C)ccc1C`, the “hERG current change (%, negative = inhibition) at 10uM” value is recorded as 15.5%.
Take `COc1ccccc1C(CNC(=O)c1cccc(S(=O)(=O)Nc2ccc(C)cc2)c1)N(C)C` (stereo not drawn): the “hERG current change (%, negative = inhibition) at 10uM” value is recorded as -8.39%.
The figure for `CN(C)S(=O)(=O)c1ccc(N2CCCC2)c(C(=O)Nc2nc3ccc(F)cc3s2)c1` is -37.1%; for `COc1ccc(-c2nc3n(c(=O)c2C#N)CCCS3)cc1` it is -4.57%.
Take `CCN(CC)CCN1C(=O)Cn2c(C)c(C)c3cccc1c32.O=C(O)C(O)C(O)C(=O)O`: the “hERG current change (%, negative = inhibition) at 10uM” value is recorded as -65.1%.
The figure for `CCOc1ccc(CN2CCNC(=O)C2CC(=O)NCc2cc(C)n(C)n2)cc1` (stereo not drawn) is -1.95%; for `COc1ccccc1C(=O)NCCC(=O)N1CCCCCCC1` it is 4.61%; for `Cc1ccc(C(=O)Nc2ccc3c(c2)OCO3)cc1S(=O)(=O)N1CCCCC1` it is -18.8%.
The figure for `Cc1ccc(C)c(N2CCN(C(=O)Cn3cccc3)CC2)c1` is -19%; for `Cc1cc(Cl)c(S(=O)(=O)N2CCCCCC2)cc1OCC(=O)NC1CCCCC1` it is -18.6%; for `CO/N=C(\Cn1ncc(N2CCCC2)c(Br)c1=O)c1ccc(Cl)cc1` it is -57.5%.
Turning to `O=C(COc1ccccc1)N1CCN(c2ccccc2)CC1`, the “hERG current change (%, negative = inhibition) at 10uM” value is reported as -3.1%.
Take `CCN(CC(=O)NCc1cccs1)C(=O)c1ccc([N+](=O)[O-])o1`: the “hERG current change (%, negative = inhibition) at 10uM” value is listed as -33.8%.
The figure for `O=c1c2ccccc2[nH]c(=S)n1CCN1CCCC1` is -19.1%; for `CS(=O)(=O)c1ccc(-c2cccc(NC(=O)c3ccc(Br)o3)c2)nn1` it is 3.74%.
As to `O=C(NCCCCC(NC(=O)c1ccc([N+](=O)[O-])cc1)C(=O)O)c1ccc([N+](=O)[O-])cc1` (stereo not drawn), the “hERG current change (%, negative = inhibition) at 10uM” value is listed as -44.7%.
Turning to `Cc1ccc(-n2c(O)c(C=N)c(=O)n(-c3ccc(C)cc3)c2=O)cc1`, the “hERG current change (%, negative = inhibition) at 10uM” value was determined as -8.85%.
Consider `COC(=O)c1cc(NC(=O)c2nccnc2C(=O)O)cc(C(=O)OC)c1`, for which the “hERG current change (%, negative = inhibition) at 10uM” value is recorded as 13.8%.
